Data taken from PubChem BioAssay (NCI).
Compounds without any hit were thinned out: in the full panel of roughly 83,000, 20% have a hit.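 In brief: 96-well plates, 48 h treatment, single concentration, percent growth endpoint.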 Unmarked numbers belong to inactive results. The source made the active and inactive calls. Rule for the calls: active = growth percent below 10; inactive = the rest.

Key:
Assay in all cases: NCI-60 one-dose screen, 48 h (100 = growth as untreated, 0 = no growth, -100 = all killed)
Conditions in all cases: 10 µM unless noted
SK-MEL-2 melanoma = test system: SK-MEL-2 melanoma
EKVX NSCLC = test system: EKVX NSCLC
SN12C renal = test system: SN12C renal
UO-31 renal = test system: UO-31 renal
TK-10 renal = test system: TK-10 renal
ACHN renal = test system: ACHN renal
CAKI-1 renal = test system: CAKI-1 renal
A498 renal = test system: A498 renal
CCRF-CEM leukemia = test system: CCRF-CEM leukemia
MOLT-4 leukemia = test system: MOLT-4 leukemia

Compound | growth (SK-MEL-2 melanoma) | growth (EKVX NSCLC) | growth (SN12C renal) | growth (UO-31 renal) | growth (TK-10 renal) | growth (ACHN renal) | growth (CAKI-1 renal) | growth (A498 renal) | growth (CCRF-CEM leukemia) | growth (MOLT-4 leukemia)
CCc1ccc(C(=O)/C=C/C23c4ccccc4C(c4ccccc42)C2C(=O)NC(=O)C23)cc1 (stereo not given) | 3.45% (active) | 23.2% | -7.89% (active) | 22.1% | 18% | 0.0344% (active) | 27.5% | 5.29% (active) | 0.462% (active) | 2.03% (active)
CCCCCCCCCCCCCCCCCCOc1ccccc1CC(=O)NCC[N+]1(C)CCCC1 | 62.4% | 92% | 29.8% | 85.1% | 25.9% | 95.8% | 74% | 71.5% | 18.8% | 14%
COc1ccc2[nH]cc(-c3nc(-c4c[nH]c5ccncc45)cs3)c2c1 | 84.7% | 10.8% | 71.9% | 49% | 71.1% | 4.58% (active) | 9.06% (active) | 81.5% | -7.05% (active) | -8.02% (active)
O=C(/C=C(/C=C/c1cccc2[nH]ccc12)OB(F)F)/C=C/c1cccc2[nH]ccc12 | -57.9% (active) | -30.9% (active) | -1.2% (active) | -77.6% (active) | -37.9% (active) | -70.3% (active) | -73.6% (active) | -35.2% (active) | -32.1% (active) | -11.9% (active)
C1=CN2CC(c3ccccc3)=NNC2c2ccccc21 (stereo not given) | 89.7% | 73.4% | 88.8% | 53.8% | 120% | 85.7% | 65.2% | 104% | 88.3% | 40.2%
CO[C@]12C=C/C(=C(/C(=O)OCc3cccnc3)C(=O)CCCCCCCC[C@@]3(OC)C=C/C(=C(/C(=O)OCc4cccnc4)C(=O)CCCCCCCC1)O3)O2 | 21.4% | 12.8% | 5.99% (active) | -10.7% (active) | 39% | -19.3% (active) | 22.9% | 1.93% (active) | 1.38% (active) | -2.22% (active)
CC(=O)Nc1nc2ccc(NS(=O)(=O)c3cccc4c(N(C)C)cccc34)cc2[nH]1 | 80.8% | 75.9% | 69.8% | 68.4% | 102% | 75.7% | 42.7% | 2.64% (active) | 47.9% | 59.4%
OCCCC1CCN(C(Cc2ccccc2)c2ccccc2)CC1 (stereo not given) | 52% | 96.2% | 102% | 78.3% | 84.1% | 81.8% | 91.4% | 97.9% | 100% | 99.1%
C#CCOc1ccc2ncnc(Nc3cccc(NC(=O)C=C)c3)c2c1 | 70.8% | 51.6% | 65.3% | 41.3% | 45.2% | 45.8% | 45.5% | 47.7% | 79.9% | 60.6%
CCOC(=O)C#Cc1c(C(=O)OCC)nnn1[C@@H]1O[C@H](CO)[C@H]2OC3(CCCCC3)O[C@H]21 | 106% | 105% | 75.6% | 5.58% (active) | -3.79% (active) | -53% (active) | -99.7% (active) | 110% | 6.89% (active) | 22.3%
COC(=O)CNC(=O)[C@H](Cc1ccccc1)NCc1ccncc1 | 95.3% | 99.5% | 99.3% | 91.2% | 88.5% | 107% | 99.1% | 88.3% | 86% | 105%
COC(=O)c1c2c(c(C)[n+]([O-])c1C)C(=O)C=C(NCc1ccc(OC)cc1)C2=O | -22.2% (active) | -57.6% (active) | -63% (active) | -9.55% (active) | 28.4% | -11.5% (active) | 0.875% (active) | -15.4% (active) | 3.4% (active) | -35.5% (active)
O=C(O)CNC1=C(Cl)C(=O)c2ccccc2C1=O | 100% | 98.6% | 92.7% | 58.9% | 110% | 91.2% | 76.7% | 102% | 91.4% | 100%
CN(Cc1ccc(C(F)(F)F)cc1)CC(O)C(=O)Nc1ccc(Cl)cc1 (stereo not given) | -48.1% (active) | 12.6% | -67.6% (active) | 12.6% | 24.3% | -3.15% (active) | -59.6% (active) | -4.42% (active) | -27.4% (active) | -20.9% (active)
COc1cc(/C=C/C(=O)c2cccc(Nc3nc(Nc4ccccc4)nc(Nc4ccccc4)n3)c2)cc(OC)c1OC | 53.6% | 66.1% | 84.2% | 35.3% | 66.3% | 68.3% | 75.5% | 68.8% | 6.56% (active) | 9.67% (active)
Cc1ccc(-c2nc3nc(-c4ccc(F)cc4)nc(N4CCNCC4)c3o2)cc1 | 102% | 127% | -48.7% (active) | 76.7% | -35.8% (active) | -95.5% (active) | 1.35% (active) | 79.5% | -71% (active) | -64.6% (active)
Clc1ccc(Nc2nnc(COc3ccccc3)c3ccccc23)cc1 | -26.5% (active) | 6.53% (active) | 17% | -12.3% (active) | -17.5% (active) | 3.37% (active) | 15.4% | -17.3% (active) | 1.06% (active) | -32.6% (active)
COc1ccc2[nH]cc(C(c3cc(F)cc(F)c3)c3c[nH]c4ccc(OC)cc34)c2c1 | 62.5% | 88.4% | 87.3% | 44.2% | 124% | 82.9% | 101% | 77.8% | 60.1% | 37.4%
CC1=C(C(=O)OC(C)C)C(c2ccc3c(c2)OCO3)NC(=S)N1 (stereo not given) | 102% | 94.4% | 105% | 84.5% | 98.1% | 99.4% | 93.8% | 109% | 105% | 110%
O=C(COc1ccc(-c2nc3ccccc3[nH]2)cc1)N=Nc1c(O)[nH]c2ccc(Cl)cc12 | 107% | 95.7% | 83.9% | 93.9% | 88.2% | 97.6% | 93.9% | 89.8% | 27.6% | 22.9%
Fc1cc(F)cc(C(c2c[nH]c3ccccc23)c2c[nH]c3ccccc23)c1 | 58.8% | 80.6% | 95.7% | 52.9% | 144% | 87.7% | 90.9% | 71.7% | 89.1% | 81.8%
CC(C)OC(=O)c1ccc2[nH]c(O)c(C(=Nc3ccc(N(C)C(=O)CN4CCN(C)CC4)cc3)c3ccccc3)c2c1 | -73.6% (active) | -3.97% (active) | 8.95% (active) | -96.3% (active) | -90.5% (active) | 2.21% (active) | -93.4% (active) | -48.3% (active) | 6.41% (active) | -17.9% (active)
CCN1CCN(Cc2cn(CC(=O)Nc3ccc4c(ccn4Cc4ccccc4)c3)nn2)CC1 | 106% | 106% | 104% | 81.3% | 99.2% | 102% | 86.7% | 108% | 7.79% (active) | 101%
OCc1cccc(-c2ccc3ncc(-c4nc(NC5CC5)ncc4F)n3c2)c1 | -55.4% (active) | 2.69% (active) | -15.4% (active) | -14.1% (active) | 13.5% | -13.2% (active) | 1.44% (active) | -47.8% (active) | -2% (active) | -27.8% (active)
C=CCn1c(SCC(=O)NCc2cc(C)c(O)c(C)c2)nc2ccc(Cl)cc2c1=O | 101% | 111% | 107% | 74.6% | 113% | 98.9% | 112% | 106% | 86.3% | 81.6%
Clc1ccc(Sc2cnc(-c3ccccc3)o2)cc1 | 100% | 98.5% | 101% | 78.4% | 85.1% | 99.7% | 90.2% | 63.5% | 99.2% | 100%
C=CCc1c2c(c(OC)c3ccoc13)C(=O)/C(=C/c1ccccc1OC)O2 | 58.4% | 60.6% | 62.1% | 65.7% | 52.9% | 59.3% | 38.4% | 46.2% | 37.5% | 45.8%
